Hits are enriched below; roughly 6.8% of the tested compounds scored in any of these assays.
C diff HTS – C. difficile growth inhibitors, primary screen, HTS; Clostridium difficile clinical isolate growth, OD600, 24 h; stronger effect = lower value; growth activity, negative = inhibition, % at 16 µg/mL (by protocol); actives 0.25% (n = 86,000); AID 1259249, 2017;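 active = mean growth activity at or below -80% and every replicate also at or below -80%; inconclusive = mean at or below -80% but some replicate above -80%; inactive = mean growth activity above -80%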;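 note: 0% = DMSO wells and -100% = levofloxacin 16 µg/mL wells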
Pf Dd2 inh – P. falciparum Dd2 growth inhibitors, primary screen, SYBR Green fluorescence, single dose replicates; 72 h; stronger effect = lower value; activity change, % at 10 µM; actives 2.3% (n = 94,000); AID 1159554, 2015; in the data active = activity change below about -80%; inconclusive = no clear call, values can overlap the other calls
T cruzi growth-1 – T. cruzi intracellular proliferation inhibitors, primary screen, cell-based, beta-gal Tulahuen parasites, NIH3T3 host, luminescence; T. cruzi beta-gal in NIH3T3, GalScreen luminescence, 90 h; AID 624255, 2012; actives 5.9% (n = 77,000); inhibition, % at 8.34 µM;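 active = mean inhibition above about 93%, with at least 55% of replicates each passing it, limit read from the data, passing the limit was not always enough; inconclusive = only one of those two conditions holds; inactive = neither condition holds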
T cruzi growth-2 – T. cruzi intracellular proliferation inhibitors, confirmation, cell-based, NIH3T3 host, beta-gal parasite, luminescence, cherry-pick. shares compounds with T cruzi growth-1. T. cruzi beta-gal in NIH3T3, GalScreen luminescence, 90 h. inhibition, % at 8.35 µM. actives 72% (n = 5,600). AID 651739, 2012;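 active = mean replicate inhibition above about 95% and at least 55% of replicates individually reaching it, limit read from the data; inconclusive = only one of the two criteria is met; inactive = neither criterion is met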
T cruzi growth-3 – inhibitors of intracellular T. cruzi replication, confirmation, NIH3T3 host cells, beta-gal parasites, cherry-pick, set 2; shares compounds with T cruzi growth-1; T. cruzi beta-gal in NIH3T3, GalScreen luminescence, 90 h; inhibition, % at 2.09 µM; actives 21% (n = 5,600);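 active = mean inhibition above about 95%, with at least 55% of replicates also reaching it, limit read from the data; inconclusive = meets just one of the two conditions; inactive = meets neither condition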;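 note: plate controls were neutral control median for no effect and positive control median for full effect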
NIH3T3 tox – cytotoxicity in mouse NIH/3T3 fibroblasts, confirmation, cytotoxicity control for T. cruzi proliferation inhibitor project, cell-based, cherry-pick, single point; shares compounds with T cruzi growth-1; NIH/3T3 viability, CellTiter-Glo ATP luminescence, 90 h; cytotoxicity (signal decrease), % at 8.35 µM; actives 14% (n = 5,600); AID 651742, 2012;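 active = mean signal decrease across replicates above about 35% based on untreated-well scatter, with enough replicates individually passing, limit read from the data; inconclusive = no rule stated though some were filed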;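 note: 0% = median of neutral control wells and 100% = median of positive control wells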
NIH3T3 tox 2 – NIH/3T3 fibroblast cytotoxicity, confirmation, cytotoxicity control, cell-based, cherry-pick, single point, set 2 | shares compounds with T cruzi growth-1 | NIH/3T3 viability, CellTiter-Glo ATP luminescence, 90 h | inhibition, % at 24.9 µM | actives 56% (n = 5,600) | AID 651744, 2012;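 active = mean loss of cell viability signal at or above a set limit, and enough replicates individually reaching it; inconclusive = meets only the mean limit or only the replicate share; inactive = meets neither condition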;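 note: 0% = median of neutral control wells and 100% = median of positive control wells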
The depositor's hits bear a star; ? = inconclusive; . = no result shown; ! = not confirmed by another sample.

SMILES | C diff HTS | Pf Dd2 inh | T cruzi growth-1 | T cruzi growth-2 | T cruzi growth-3 | NIH3T3 tox | NIH3T3 tox 2
CN(C)CC#Cc1ccc([C@@H]2[C@H](CO)N3C(=O)CN(C(=O)Cc4ccccc4)C[C@@H]23)cc1 | 23.7 | 27.3 | . | . | . | . | .
C[C@H](CO)N1C[C@H](C)[C@@H](CN(C)Cc2ccccn2)Oc2cc(C#C[C@@H](C)O)ccc2S1(=O)=O | 6.4 | -28.1 | -8.2 | . | . | . | .
O=C([C@@H]1N[C@@H]2c3ccc(C4=CCCCC4)c(=O)n3C[C@@H]2[C@H]1CO)N1CCc2ccccc2C1 | -2.8 | 22.2 | -57.7 | . | . | . | .
COc1ccccc1CNC(=O)C[C@@H]1CC[C@@H]2[C@H](COC[C@H](O)CN2Cc2ccc3c(c2)OCO3)O1 | 5.2 | -52.2 | 150.3* | 54.8 | -21.8 | -5.0 | 5.3
O=C(C[C@@H]1C=C[C@@H](NC(=O)C2CCC2)[C@@H](CO)O1)Nc1nccs1 | 3.5 | 1.0 | . | . | . | . | .
COc1ccc(S(=O)(=O)Nc2ccc3c(c2)C(=O)N([C@@H](C)CO)C[C@@H](C)[C@H](CN(C)S(=O)(=O)c2ccc(OC)cc2)OCCCC[C@@H](C)O3)cc1 | 4.6 | -46.7 | ? | 107.9* | 68.6 | 5.9 | 23.1
Cc1ccccc1S(=O)(=O)N1CC[C@@H]2[C@@H](CO)Nc3ccc(-c4ccccc4)cc3[C@@H]21 | 74.7 | 10.6 | 86.1 | . | . | . | .
C[C@@H]1CN([C@H](C)CO)C(=O)c2cc(NS(=O)(=O)c3ccccc3)ccc2O[C@@H](C)CCCCO[C@H]1CN(C)Cc1ccc2c(c1)OCO2 | . | -56.1 | . | . | . | . | .
N#Cc1cccc(-c2ccc3c(c2)[C@@H]2[C@@H](CCN2S(=O)(=O)c2ccccc2F)[C@@H](CO)N3)c1 | -1.4 | 16.4 | 106.5* | 98.9* | 104.9* | 15.2 | 73.4*
CC(C)NC(=O)N(C)C[C@H]1Oc2cc(-c3ccncc3)ccc2S(=O)(=O)N([C@@H](C)CO)C[C@@H]1C | 0.2 | -19.3 | 109.6* | 85.3 | 38.3 | -15.7 | 13.3
C[C@H](CO)N1C[C@H](C)[C@@H](CN(C)C(=O)Nc2ccccc2)Oc2cc(C#Cc3ccccc3)ccc2S1(=O)=O | 21.1 | -39.9 | 118.3* | 105.3* | 67.7 | -9.5 | -8.6
C[C@H]1CN([C@@H](C)CO)C(=O)c2cc(NC(=O)CCC(F)(F)F)ccc2O[C@H]1CN(C)Cc1ccc2c(c1)OCO2 | -4.3 | 5.5 | 14.7 | . | . | . | .
C[C@H]1CN([C@@H](C)CO)C(=O)c2cccc(NC(=O)c3ccc(-c4nccs4)cc3)c2O[C@H]1CN(C)Cc1ccc(C(=O)Nc2ccccc2N)cc1 | -4.9 | -90.9* | 98.0* | 101.8* | 101.3* | 22.1 | 56.5*
C[C@@H]1CCCCO[C@@H](CN(C)S(=O)(=O)c2ccc(Cl)cc2)[C@H](C)CN([C@H](C)CO)C(=O)c2cc(NS(=O)(=O)c3ccccc3)ccc2O1 | 0.2 | -69.6 | 103.8 | . | . | . | .
C[C@@H]1CN([C@@H](C)CO)S(=O)(=O)c2ccc(-c3cccc(F)c3)cc2O[C@H]1CN(C)C | 0.1 | . | -34.0 | . | . | . | .
C[C@@H]1CN([C@H](C)CO)C(=O)c2cccc(NC(=O)C3CC3)c2O[C@@H]1CN(C)Cc1ccc2c(c1)OCO2 | 0.3 | 31.7 | -10.6 | . | . | . | .
C[C@H]1CN([C@@H](C)CO)S(=O)(=O)c2ccc(-c3cccc(F)c3)cc2O[C@@H]1CN(C)S(=O)(=O)c1ccccc1 | -3.3 | -39.1 | 119.5* | 96.4* | 86.0 | 37.2* | 41.2*
COc1cccc(NC(=O)N(C)C[C@@H]2Oc3cc(-c4ccccc4F)ccc3S(=O)(=O)N([C@H](C)CO)C[C@H]2C)c1 | -23.6 | -42.0 | 37.7 | . | . | . | .
C[C@@H]1CN([C@@H](C)CO)C(=O)c2cc(N(C)C)ccc2O[C@H]1CN(C)C(=O)Nc1ccc(F)cc1 | -3.4 | 16.2 | 51.7 | . | . | . | .
N#C[C@H]1[C@H](c2ccc(-c3ccccc3F)cc2)[C@H](CO)N1C(=O)C1CCC1 | 17.0 | -20.9 | 59.4 | . | . | . | .
